This is a sample that favours compounds with a hit; in the whole collection about 6.1% have one here.
HepG2 tox: HepG2 cytotoxicity, counter-screen for TGF-b inhibitors; HepG2 CAGA-GFP viability, ATP luminescence, 18 h; Potency, µM (top dose mostly 46.1 µM), for inactives: top-dose activity change, negative = cytotoxicity, usual class: cytotoxic; 410,000 compounds, 0.76% hits; AID 588856
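HepG2 CAGA-GFP cells (1000/well, DMEM with 1% FBS) received compound, then TGF-beta at 500 pg/mL final, and were incubated 18 hours at 37 degrees C. Viability was read by CellTiter-Glo luminescence. Media-only wells were set as complete cell-killing and DMSO as no toxicity.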
RORgamma inh: blocks mouse ROR gamma transcriptional activity. P51450. Drosophila S2 Gal4-RORgamma UAS-luciferase reporter, 20 h. Potency, µM (doses to about 53.6 µM), without a hit: top-dose activity change, negative = inhibition, actives largely listed as inhibitors. 310,000 compounds, 5.4% hits. AID 2551; further: on the % scale 0 is the no-effect control and ±100 the full control effect; nearly all actives have a fitted effect of over 60% in size
Target sequence (P51450 whole entry, looked up, the tested form may be a part): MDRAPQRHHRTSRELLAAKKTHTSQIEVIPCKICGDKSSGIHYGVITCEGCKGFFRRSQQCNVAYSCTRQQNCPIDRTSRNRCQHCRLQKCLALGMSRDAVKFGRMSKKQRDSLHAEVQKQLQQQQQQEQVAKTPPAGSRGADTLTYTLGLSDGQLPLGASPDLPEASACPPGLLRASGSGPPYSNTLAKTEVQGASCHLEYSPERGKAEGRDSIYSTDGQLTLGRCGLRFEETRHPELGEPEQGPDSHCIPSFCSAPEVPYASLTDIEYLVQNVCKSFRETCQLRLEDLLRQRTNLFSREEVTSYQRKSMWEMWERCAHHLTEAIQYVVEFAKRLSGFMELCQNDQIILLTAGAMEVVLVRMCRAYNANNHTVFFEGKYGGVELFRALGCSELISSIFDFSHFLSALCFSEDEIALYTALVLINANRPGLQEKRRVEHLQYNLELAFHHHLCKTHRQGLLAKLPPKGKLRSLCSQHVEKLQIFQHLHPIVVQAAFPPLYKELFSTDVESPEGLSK
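Read-out: Photinus luciferase luminescence; inhibitors lower reporter signal. Insect Schneider cells with Gal4-ROR gamma fusion under metallothionein promoter, UAS reporter; 700 uM final copper sulfate induction, 20 hr, ambient temperature.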
TGFb SMAD3 inh: blocks TGF-b signaling; HepG2 CAGA-GFP TGF-b/SMAD3 reporter, GFP fluorescence, 18 h; TGF-beta stimulated, 500 pg/mL final; Potency, µM (top dose mostly 46.1 µM), without a hit: top-dose activity, negative = inhibition, hits mostly inhibitors; 410,000 compounds, 1.2% hits; further: on the % scale 0 is the no-effect control and ±100 the full control effect; nearly all actives have a fitted effect of over 65% in size
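HEPG2 CAGA-GFP, 1000 cells/well; 2 h settle, 37 C; cpd via pin tool; TGF-b 500 pg/mL final; 18 h, 37 C; GFP imaging ex488/em500-530; %Activity normalised to -TGF-b and +DMSO controls; CRC fit, curve class.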
ATXN2 expr inh: reduces ATXN2 reporter expression in HEK-293 cells. HEK-293 ATXN2-luciferase reporter, luminescence, 24 h. Potency, µM (doses to about 57 µM), inactives show at the top dose activity change, negative = inhibition, actives largely listed as inhibitors. 360,000 compounds, 0.72% hits; further: on the % scale 0 is the no-effect control and ±100 the full control effect; nearly all actives have a fitted effect of over 55% in size
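qHTS (up to 57 uM final) was run with 24 h compound exposure of reporter cells at 37 °C. Each well was multiplexed: SteadyGlo luminescence measured ATXN2-luciferase expression after a fluorogenic Gly-Phe-AFC viability readout (25 uM final).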
ATXN viability: viability counter-screen for ATXN expression inhibitors; S2 cells (HEK-293 line with an ATXN2-luciferase reporter) viability, CellTiter-Fluor protease fluorescence, 24 h; Potency, µM (doses to about 56.7 µM), hits mostly cytotoxic; 400,000 compounds, 0.49% hits; further: nearly all actives have a fitted effect of over 40% in size
VP16 counter: Gal4-VP16 reporter inhibition counter-screen | 310,000 compounds, 3.5% hits | Drosophila S2 Gal4-VP16 UAS-luciferase, luminescence, 20 h | Potency, µM (series often up to 53.6 µM), without a hit: at the highest dose activity, negative = inhibition, actives largely listed as inhibitors | AID 2546;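 further: Gal4-VP16 expression switched on by copper sulfate through the metallothionein promoter; on the % scale 0 is the no-effect control and ±100 the full control effect; nearly all actives have a fitted effect of over 50% in size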
Active calls of the source: *; i = inactive; ? = inconclusive; / = not tested or not shown; [ ] = dose if it differs, or a comment. The call rests on the fitted dose curve; in most records, active means well fitted curve in the direction sought with a large enough effect; inconclusive means small, poorly fitted or top-dose-only effect, or another doubt; inactive means no such curve, though single readings can be large; an effect the other way counts as inactive or inconclusive. Potency means the concentration at half of the fitted maximal effect.

SMILES | HepG2 tox | RORgamma inh | TGFb SMAD3 inh | ATXN2 expr inh | ATXN viability | VP16 counter
Cc1ccc(C)c(CN2CCC(CNC(=O)c3cc4ccc5cccnc5c4[nH]3)CC2)c1 | -76% | / | ? | -22% | i | /
Cc1cc(C)cc(NC(=S)NCC2CCCO2)c1 (stereo not given) | -4% | 11µM* | -1% | 3% | i | 35µM*
O=C(c1ccc(F)cc1F)N1CCC(c2nc(-c3ccc(S(=O)(=O)N4CCCC4)cc3)no2)CC1 | 0% | / | 28% | / | / | /
Cc1oc(=O)oc1COC(=O)[C@@H]1N2C(=O)[C@@H](NC(=O)[C@H](N)c3ccccc3)[C@H]2SC1(C)C | / | / | / | 3% | i | /
COCCNC(=S)N/N=C(\C)c1cccc([N+](=O)[O-])c1 | -22% | 3.5µM* | ? | -1% | i | 7.1µM*
COc1ccc2ncc3c(-c4ccc(C)c(C)c4)nn(CC(=O)NC4CCCCC4)c3c2c1 | -2% | / | 1% | 0% | i | /
O=C(Nc1nccs1)c1ccc2ccccc2n1 | -23% | 7.1µM* | -17% | 26% | i | ?
O=C(NC1CCCCC1)C(CCc1ccccc1)N1CCOCC1 (stereo not given) | -19% | / | -18% | -15% | i | /
CCCN(Cc1ccccc1)C(=S)Nc1cccc(C)c1C | -16% | ? | -8% | -14% | i | -5%
COc1cc(=O)n2c(c1C(=O)NC(C)c1ccco1)CCN(C(=O)c1ccnc(Cl)c1)CC2 (stereo not given) | / | / | / | / | i | /
CC(C)(C)c1ccc(/C=C/C(=O)NC2=NCCS2)cc1 | -34% | 2.8µM* | 0% | 12% | ? | 4.5µM*
CCc1ccc(/C=C2/Sc3ccccc3N(CC(=O)NCCCN3CCOCC3)C2=O)cc1 | 18µM* | -2% | ? | / | ? | ?
COc1ccc(OC)c(-c2cc(C(=O)Nc3cccc(Cl)c3C)no2)c1 | -38% | / | 3% | 10% | i | /
COc1ccc(OC)c(NC(=S)NC(=O)c2ccc(Br)o2)c1 | 1% | 4µM* | 3% | -7% | i | ?
COc1ccc(N/C(C)=C/C(=O)c2ccccc2)cc1 | 0% | 10% | 0% | 64% | i | ?
COc1cccc(/C=C2\SC(=S)N(CCCC(=O)Nc3cc(C)on3)C2=O)c1 | -24% | 2.8µM* | -14% | -15% | i | 1.4µM*
Cc1ccc2nc(-c3ccccc3)c(CN3CCN(c4ccccc4F)CC3)n2c1 | 6% | 8.9µM* | 12% | / | i | ?
COc1cc(O)ccc1C(C)=O | / | 5% | / | / | / | 7%
CCCCNC(=O)[C@@H]1CC=C[C@@H]2CCN(CCCC)C(=O)[C@@H]21 | 17% | / | 4% | / | / | /
N#Cc1ccsc1NC(=O)COC(=O)CCCSc1nc2ccccc2s1 | -9% | ? | -1% | -36% | i | 5µM*
C=CCNC(=S)NNC(=O)C(CC(C)C)CC(C)O (stereo not given) | 14% | -20% | 10% | -24% | i | -6%
S=C(NCc1ccco1)NC1CCCc2ccccc21 (stereo not given) | -6% | 4.5µM* | -26% | / | i | 13µM*
S=c1[nH]nc(-c2ccco2)n1/N=C/c1c(Cl)cccc1Cl | 8% | 20% | 4% | / | i | 1%
N/C(=N\N=C/c1ccc(F)cc1)N/N=C\c1ccc(F)cc1 | -131% | ? | ? | / | ? | -1%
Cc1nc2ccc([N+](=O)[O-])cc2nc1C | 2% | -11% | 2% | -3% | i | 7%
SMILES | HepG2 tox | RORgamma inh | TGFb SMAD3 inh | ATXN2 expr inh | ATXN viability | VP16 counter
Cc1[nH]c2ccccc2c1/C=C/c1ccc2ccccc2n1 | 10µM* | / | 0% | / | / | /
Cn1c(CNC(=O)c2ccco2)nnc1SCC(=O)c1ccccc1 | 13% | 28µM* | 4% | 4% | i | 18%
Cc1nn(-c2ccccc2)c2sc(C(=O)NNC(=O)COc3cccc4ccccc34)cc12 | -15% | 8.9µM* | -24% | ? | ? | ?
CCCCOC(=O)CC(CC(=O)OCCCC)(OC(C)=O)C(=O)OCCCC | / | / | / | 4% | i | /
Cc1ccc(N2C(S)=C(C#N)C(=O)NC2c2ccco2)cc1 (stereo not given) | -31% | 16µM* | ? | -2% | i | -10%
COc1ccc(C(=O)NC(=S)NCC2CCCO2)cc1 (stereo not given) | 1% | 13µM* | 7% | 39% | i | ?
COCCN(CCOC)S(=O)(=O)c1ccc(C(=O)Nc2ccncc2)cc1 | -5% | 20% | 0% | 4% | i | 1%
CCCc1nc2cccnc2n1C1CCN(C(=O)CC2NC(=O)c3ccccc32)CC1 (stereo not given) | / | / | / | / | i | /
COc1ccc(C)cc1NC(=O)N(C(C)C)C1CCN(C(C)=O)CC1 | 9% | / | -31% | / | / | /
CCOC(=O)C1=NN(C(=O)c2ccccc2)C(O)(c2ccc(C)cc2)C1 (stereo not given) | 0% | 10µM* | -17% | / | / | 28µM*
Cc1ccc(CNC(=O)c2sc3nc(-c4ccc(F)cc4)ccc3c2N)cc1 | -28% | / | 0% | -11% | / | /
COc1cc2cnc(-c3ccccc3)c(-c3ccc(C(F)(F)F)cc3)c2cc1OC | -35% | / | 11µM* | ? | ? | /
O/N=C/c1ccc2cccc(OCc3ccccc3)c2n1 | -9% | -1% | -22% | -3% | i | 0%
Cc1ccc(NS(=O)(=O)c2ccc(NC(=O)c3cccc(NC(=O)C(C)C)c3)cc2)cc1 | -4% | ? | ? | -12% | i | -27%
Cc1ccc2nc3cc([N+](=O)[O-])cc([N+](=O)[O-])c3cc2c1 | -18% | ? | 7% | 7.5µM* | 7.9µM* | 2.2µM*
CC(C)(C)n1ncc2c(=O)n(Cc3ccc(C(F)(F)F)cc3)cnc21 | -33% | / | -23% | / | / | /
NN(Cc1ccccc1)C(=S)Nc1ccc(Cl)c(Cl)c1 | -13% | 11µM* | -25% | -3% | i | ?
CC(=NNC(=S)N(Cc1ccccn1)Cc1ccccn1)c1cnccn1 | -44% | / | ? | 1.3µM* | ? | /
CC(C)NC(=S)Nc1ccc(Oc2ccccc2)cc1 | -27% | ? | 0% | -6% | ? | -17%
Cn1c(NC(=O)c2ccccc2NC(=O)C(C)(C)C)nc2ccccc21 | -21% | 10µM* | ? | -29% | ? | 11µM*
CCOC(=O)c1ccc(NC(=O)c2nc[nH]c2C(=O)NCCCCCNC(=O)OC(C)(C)C)cc1 | -15% | 11µM* | 4% | ? | ? | ?
N#CCCn1cc(/C=N/NC(N)=S)c(-c2ccc(-c3ccccc3)cc2)n1 | -21% | 1.1µM* | ? | ? | ? | 3.2µM*

Compound activity deposited in PubChem BioAssay by National Center for Advancing Translational Sciences (NCATS).
